Activity calls are given as the source filed them. The calls were made as follows: active = hit-call score of the fitted dose curve at least 0.9, where 1 is the maximum; inactive = score below 0.9.
What was measured:
Conditions in all cases: mRNA level, 48 h; actives raise or lower the signal
[1] = read-out: Lipase C (LIPC), LIPC (gene 3990); test: LTEA_HepaRG_LIPC: Life Technologies and Expression Analysis (LTEA) Assay for Lipase C (LIPC) using HepaRG (AID 2283514)
Method in brief: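 HepaRG cells, 48 h after plating, treated in duplicate for 48 h in serum-free induction medium over 8 half-log concentrations from 100 uM, 0.5% DMSO. LIPC mRNA by TaqMan qRT-PCR normalized to ACTB/GAPDH/POLR2A; bidirectional fit versus DMSO.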

[2] = read-out: Lipoprotein lipase (LPL), LPL (gene 4023); test: LTEA_HepaRG_LPL: Life Technologies and Expression Analysis (LTEA) Assay for Lipoprotein lipase (LPL) using HepaRG (AID 2283515)
Method in brief: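 Differentiated HepaRG cells, plated 48 h, then exposed 48 h in serum-free induction medium to 8 concentrations (top 100 uM, half-log steps) in 0.5% DMSO, duplicate. LPL mRNA measured by qRT-PCR, normalized to ACTB, GAPDH and POLR2A.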

[3] = read-out: MicroRNA 122 (MIR122), gene 406906; test: LTEA_HepaRG_MIR122: Life Technologies and Expression Analysis (LTEA) Assay for MicroRNA 122 (MIR122) using HepaRG (AID 2283516); also: the transcript read is the microRNA miR-122
Method in brief: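 HepaRG plated 48 h, switched to serum-free induction medium, then treated in duplicate for 48 h (100 uM top, half-log steps, 0.5% DMSO vehicle). RNA isolated, qRT-PCR performed, concentration-response fitted both directions relative to DMSO.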

[4] = read-out: matrix metalloproteinase-10 (MMP10), MMP10 (gene 4319); test: LTEA_HepaRG_MMP10: Life Technologies and Expression Analysis (LTEA) Assay for matrix metalloproteinase-10 (MMP10) using HepaRG (AID 2283517)
Method in brief: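 Differentiated HepaRG cells in serum-free induction medium exposed 48 h in duplicate to 8-point half-log series up to 100 uM in 0.5% DMSO. mRNA quantified by qRT-PCR, normalised to ACTB, GAPDH, POLR2A; bidirectional fit versus DMSO.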

MYC, MYC (gene 4609) = test: LTEA_HepaRG_MYC: Life Technologies and Expression Analysis (LTEA) Assay for MYC using HepaRG (AID 2283518)
Method in brief: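 Differentiated HepaRG cells exposed 48 h in serum-free induction medium to 8 concentrations (top 100 uM, half-log steps; 0.5% DMSO), duplicate. MYC mRNA measured by Fluidigm qRT-PCR, normalized to ACTB, GAPDH, POLR2A; bidirectional fit versus DMSO.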

[5] = read-out: matrix metalloproteinase-3 (MMP3), MMP3 (gene 4314); test: LTEA_HepaRG_MMP3: Life Technologies and Expression Analysis (LTEA) Assay for matrix metalloproteinase-3 (MMP3) using HepaRG (AID 2283519)
Method in brief: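 HepaRG cells (~100,000/well) in serum-free induction medium were dosed in duplicate for 48 h with an 8-point half-log series from 100 uM, 0.5% DMSO. MMP3 mRNA was quantified by Fluidigm TaqMan qRT-PCR, normalized to three housekeeping genes.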

[6] = read-out: Paternally Expressed 10 (PEG10), PEG10 (gene 23089); test: LTEA_HepaRG_PEG10: Life Technologies and Expression Analysis (LTEA) Assay for Paternally Expressed 10 (PEG10) using HepaRG (AID 2283520)
Method in brief: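 HepaRG, 48 h post-plating → serum-free induction medium → 48 h chemical exposure (duplicate, 8-pt, max 100 uM, half-log, 0.5% DMSO) → lysis in RLT → TaqMan qRT-PCR for PEG10, ACTB/GAPDH/POLR2A normalisation.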

[7] = read-out: Protein phosphatase 2A (PPP2R4), PTPA (gene 5524); test: LTEA_HepaRG_PPP2R4: Life Technologies and Expression Analysis (LTEA) Assay for Protein phosphatase 2A (PPP2R4) using HepaRG (AID 2283522)
Method in brief: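 Readout is PPP2R4 transcript level by microfluidic qRT-PCR after 48 h chemical treatment of human HepaRG liver cells. Concentrations spanned 100 uM downward in half-log steps; gain or loss of signal was fitted relative to DMSO.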

[8] = read-out: Phosphatase and tensin (PTEN), PTEN (gene 5728); test: LTEA_HepaRG_PTEN: Life Technologies and Expression Analysis (LTEA) Assay for Phosphatase and tensin (PTEN) using HepaRG (AID 2283523)
Method in brief: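 HepaRG cells, 48 h after plating, exposed in duplicate for 48 h in serum-free induction medium to 8 half-log concentrations up to 100 uM (0.5% DMSO). PTEN mRNA by qRT-PCR, normalized to ACTB, GAPDH, POLR2A; bidirectional fit versus DMSO.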

[9] = read-out: solute carrier (SLC22A1), SLC22A1 (gene 6580); test: LTEA_HepaRG_SLC22A1: Life Technologies and Expression Analysis (LTEA) Assay for solute carrier (SLC22A1) using HepaRG (AID 2283524)
Method in brief: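 Differentiated human HepaRG cells in serum-free induction medium, exposed 48 h in duplicate to 8-point half-log series from 100 µM top in 0.5% DMSO. SLC22A1 mRNA by TaqMan qRT-PCR normalized to ACTB, GAPDH, POLR2A; bidirectional fit versus DMSO.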

[10] = read-out: Pyruvate Dehydrogenase Kinase 4 (PDK4), PDK4 (gene 5166); test: LTEA_HepaRG_PDK4: Life Technologies and Expression Analysis (LTEA) Assay for Pyruvate Dehydrogenase Kinase 4 (PDK4) using HepaRG (AID 2283525)
Method in brief: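 HepaRG cells plated 48 h, then switched to serum-free induction medium and exposed in duplicate for 48 h to 8 half-log concentrations from 100 uM in 0.5% DMSO. PDK4 mRNA measured by qRT-PCR, normalized to ACTB, GAPDH and POLR2A; bidirectional fit versus DMSO.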

[11] = read-out: NAD(P)H dehydrogenase [quinone] 1 (NQO1), NQO1 (gene 1728); test: LTEA_HepaRG_NQO1: Life Technologies and Expression Analysis (LTEA) Assay for NAD(P)H dehydrogenase [quinone] 1 (NQO1) using HepaRG (AID 2283526)
Method in brief: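 HepaRG, 48 h post-plating → serum-free induction medium → test chemical 48 h (duplicate, 100 uM top, half-log x8, 0.5% DMSO) → RNA isolation → qRT-PCR, ACTB/GAPDH/POLR2A normalization; bidirectional curve fit vs DMSO baseline.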

[12] = read-out: Nuclear factor erythroid 2-related factor 2 (Homo sapiens) (UniProt Q16236); test: LTEA_HepaRG_NFE2L2: Life Technologies and Expression Analysis (LTEA) Assay for Nuclear factor erythroid 2-related factor 2 (NFE2L2) Transcription Factor using HepaRG (AID 2283527)
Method in brief: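 Differentiated human HepaRG cells, serum-free induction medium, exposed 48 h in duplicate to eight half-log concentrations up to 100 uM in 0.5% DMSO. NFE2L2 mRNA by Fluidigm TaqMan qRT-PCR, normalised to ACTB, GAPDH, POLR2A; bidirectional change versus DMSO.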

[13] = read-out: succinate dehydrogenase complex iron sulfur subunit B (SDHB), SDHB (gene 6390); test: LTEA_HepaRG_SDHB: Life Technologies and Expression Analysis (LTEA) Assay for succinate dehydrogenase complex iron sulfur subunit B (SDHB) using HepaRG (AID 2283528)
Method in brief: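 SDHB transcript level read by TaqMan qRT-PCR, housekeeping-normalised (ACTB, GAPDH, POLR2A), after 48 h chemical treatment of plated HepaRG cells; eight concentrations top 100 uM, half-log steps, 0.5% DMSO, duplicates; fitted both directions against DMSO.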

[14] = read-out: Signal transducer and activator of transcription 3 (Homo sapiens) (UniProt P40763); test: LTEA_HepaRG_STAT3: Life Technologies and Expression Analysis (LTEA) Assay for Signal transducer and activator of transcription (STAT3) using HepaRG (AID 2283529)
Method in brief: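 Differentiated HepaRG cells, serum-free induction medium, dosed 48 h in duplicate, 8 half-log concentrations from 100 uM in 0.5% DMSO. STAT3 mRNA by qRT-PCR, normalised to ACTB, GAPDH, POLR2A; bidirectional fit versus DMSO.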

[15] = read-out: solute carrier (SLCO1B1), SLCO1B1 (gene 10599); test: LTEA_HepaRG_SLCO1B1: Life Technologies and Expression Analysis (LTEA) Assay for solute carrier (SLCO1B1) using HepaRG (AID 2283530)
Method in brief: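 Differentiated human HepaRG cells were exposed for 48 h in serum-free induction medium to eight half-log concentrations, top 100 uM, in 0.5% DMSO. SLCO1B1 mRNA was measured by qRT-PCR, normalized to ACTB, GAPDH and POLR2A, and fitted bidirectionally against DMSO.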

[16] = read-out: sulfotransferase 2A1 (SULT2A1), SULT2A1 (gene 6822); test: LTEA_HepaRG_SULT2A1: Life Technologies and Expression Analysis (LTEA) Assay for sulfotransferase 2A1 (SULT2A1) using HepaRG (AID 2283531)
Method in brief: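 HepaRG human liver cells, 48 h exposure in serum-free induction medium to 8 half-log concentrations topping at 100 µM (0.5% DMSO), duplicate wells. SULT2A1 mRNA measured by TaqMan qRT-PCR, normalized to ACTB/GAPDH/POLR2A; bidirectional fit against DMSO.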

[17] = read-out: Transforming Growth Factor (TGFA), TGFA (gene 7039); test: LTEA_HepaRG_TGFA: Life Technologies and Expression Analysis (LTEA) Assay for Transforming Growth Factor (TGFA) using HepaRG (AID 2283532)
Method in brief: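 Differentiated HepaRG cells exposed 48 hours in serum-free induction medium, 0.5% DMSO vehicle, 8-point half-log series from 100 uM, in duplicate. TGFA mRNA by TaqMan qRT-PCR, normalised to ACTB, GAPDH, POLR2A; bidirectional fit versus DMSO.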

[18] = read-out: Transforming Growth Factor (TGFB1), TGFB1 (gene 7040); test: LTEA_HepaRG_TGFB1: Life Technologies and Expression Analysis (LTEA) Assay for Transforming Growth Factor (TGFB1) Transporter using HepaRG (AID 2283533)
Method in brief: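 Differentiated HepaRG cells exposed 48 hr in serum-free induction medium to eight half-log concentrations up to 100 uM (0.5% DMSO), duplicate; TGFB1 mRNA by TaqMan qRT-PCR normalised to ACTB, GAPDH, POLR2A; bidirectional fit against DMSO.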

Sequence of Nuclear factor erythroid 2-related factor 2 (Homo sapiens) (Q16236 whole entry, looked up): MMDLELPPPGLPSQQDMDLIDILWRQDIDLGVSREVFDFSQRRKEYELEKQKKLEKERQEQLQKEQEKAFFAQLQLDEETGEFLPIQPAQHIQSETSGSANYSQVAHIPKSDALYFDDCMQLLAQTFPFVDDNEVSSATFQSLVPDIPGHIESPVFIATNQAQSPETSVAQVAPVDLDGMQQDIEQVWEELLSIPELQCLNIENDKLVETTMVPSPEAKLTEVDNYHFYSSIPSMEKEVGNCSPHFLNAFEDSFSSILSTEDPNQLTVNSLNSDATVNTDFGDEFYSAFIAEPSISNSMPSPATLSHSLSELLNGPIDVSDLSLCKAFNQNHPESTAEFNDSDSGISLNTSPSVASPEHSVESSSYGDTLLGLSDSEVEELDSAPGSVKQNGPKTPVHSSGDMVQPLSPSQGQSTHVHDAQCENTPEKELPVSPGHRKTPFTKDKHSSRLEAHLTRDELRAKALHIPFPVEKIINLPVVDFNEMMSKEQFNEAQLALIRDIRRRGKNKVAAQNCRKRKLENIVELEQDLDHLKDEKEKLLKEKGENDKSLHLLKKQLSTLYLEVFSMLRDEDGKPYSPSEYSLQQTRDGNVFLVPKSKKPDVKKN
Sequence of Signal transducer and activator of transcription 3 (Homo sapiens) (P40763 whole entry, looked up): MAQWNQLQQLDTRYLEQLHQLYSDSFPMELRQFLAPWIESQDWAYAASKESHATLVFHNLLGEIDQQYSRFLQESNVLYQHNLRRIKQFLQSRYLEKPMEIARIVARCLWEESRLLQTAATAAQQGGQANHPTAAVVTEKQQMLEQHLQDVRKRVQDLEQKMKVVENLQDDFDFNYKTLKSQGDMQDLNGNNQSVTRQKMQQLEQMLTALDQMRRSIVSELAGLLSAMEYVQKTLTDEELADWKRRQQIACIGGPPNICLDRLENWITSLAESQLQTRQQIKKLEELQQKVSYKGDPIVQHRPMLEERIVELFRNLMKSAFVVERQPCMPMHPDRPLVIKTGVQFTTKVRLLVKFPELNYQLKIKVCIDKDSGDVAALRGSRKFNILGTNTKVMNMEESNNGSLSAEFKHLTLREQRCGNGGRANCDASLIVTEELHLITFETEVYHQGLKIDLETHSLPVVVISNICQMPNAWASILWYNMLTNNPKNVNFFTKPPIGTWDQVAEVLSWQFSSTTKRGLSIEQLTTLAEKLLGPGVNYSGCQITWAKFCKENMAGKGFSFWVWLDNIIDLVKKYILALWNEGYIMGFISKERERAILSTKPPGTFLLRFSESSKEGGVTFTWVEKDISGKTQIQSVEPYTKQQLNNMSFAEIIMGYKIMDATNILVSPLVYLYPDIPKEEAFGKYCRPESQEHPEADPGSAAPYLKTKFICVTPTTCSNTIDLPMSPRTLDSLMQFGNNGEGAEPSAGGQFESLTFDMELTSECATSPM

`Cc1ccc2oc(CN(Cc3ccccc3)C(=O)Nc3c(F)cc(F)cc3F)c(-c3ccc(Cl)cc3)c2c1` was tested, and the AC50 [1] was 44.2 µM (active), the AC50 [2] was 56.4 µM (active) and the outcome [3] was “inactive”. For the same compound, the outcome [4] was “inactive”, the AC50 (MYC, MYC (gene 4609)) was 44.2 µM (active) and the outcome [5] was “inactive”. For the same compound, the outcome [6] was “inactive”, the outcome [7] was “inactive” and the outcome [8] was “inactive”. The AC50 [9] was 44.2 µM (active), the outcome [10] was “inactive” and the outcome [11] was “inactive”. For the same compound, the outcome [12] was “inactive”, the outcome [13] was “inactive” and the outcome [14] was “inactive”. For the same compound, the outcome [15] was “inactive”, the outcome [16] was “inactive” and the outcome [17] was “inactive”. The outcome [18] was “inactive”.

With `CN1C(=O)CC[C@H]1c1cccnc1` the outcome [1] was “inactive”, the outcome [2] was “inactive” and the outcome [3] was “inactive”. For the same compound, the outcome [4] was “inactive”, the outcome (MYC, MYC (gene 4609)) was “inactive” and the outcome [5] was “inactive”. The outcome [6] was “inactive”, the outcome [8] was “inactive” and the outcome [9] was “inactive”. For the same compound, the outcome [10] was “inactive”, the outcome [11] was “inactive” and the outcome [12] was “inactive”. The outcome [13] was “inactive”, the outcome [14] was “inactive” and the outcome [15] was “inactive”. For the same compound, the outcome [16] was “inactive”, the outcome [17] was “inactive” and the outcome [18] was “inactive”.

In the case of `CC(=O)N1CCN(c2ccc(OC[C@H]3CO[C@](Cn4ccnc4)(c4ccc(Cl)cc4Cl)O3)cc2)CC1`, the AC50 [1] is reported as 18.3 µM (active), the AC50 [2] is reported as 86.3 µM (active) and the AC50 [3] is reported as 13.3 µM (active). For the same compound, the AC50 [4] was 16.7 µM (active), the AC50 (MYC, MYC (gene 4609)) was 15.4 µM (active) and the AC50 [5] was 24 µM (active). The AC50 [6] was 42.5 µM (active), the AC50 [8] was 78.8 µM (active) and the AC50 [9] was 13.3 µM (active). For the same compound, the AC50 [10] was 11 µM (active), the outcome [11] was “inactive” and the AC50 [12] was 12 µM (active). For the same compound, the AC50 [13] was 30.8 µM (active), the AC50 [14] was 35 µM (active) and the AC50 [15] was 22.8 µM (active). The AC50 [16] was 12.2 µM (active) and the AC50 [17] was 12.1 µM (active).

`CC1(C)NC(=O)N(c2ccc([N+](=O)[O-])c(C(F)(F)F)c2)C1=O` was tested, and the AC50 [1] was 89.7 µM (active), the AC50 [2] was 76.2 µM (active) and the AC50 [3] was 80.9 µM (active). The outcome [4] was “inactive”, the outcome [5] was “inactive” and the AC50 [6] was 15.7 µM (active). For the same compound, the outcome [8] was “inactive”, the AC50 [9] was 74.3 µM (active) and the AC50 [10] was 80.1 µM (active). For the same compound, the outcome [11] was “inactive”, the outcome [12] was “inactive” and the AC50 [13] was 50 µM (active). The outcome [14] was “inactive”, the AC50 [15] was 69.3 µM (active) and the AC50 [16] was 84.1 µM (active). The AC50 [17] was 50 µM (active) and the outcome [18] was “inactive”.

— PubChem BioAssay (EPA / NIEHS)
